Source: PubChem (National Center for Advancing Translational Sciences (NCATS))
PINK1 expr mod: A Quantitative High throughput Screen to Identify Chemical Modulators of PINK1 Expression | PINK1 immunofluorescence, high-content cytometry, 24 h | Potency, µM (series often up to 76.6 µM), most hits filed as activators | 0.2% of 410,000 active; active = well fitted activation curve with a large enough effect; inconclusive = small, poorly fitted or top-dose-only effect; cell line not stated here; also: nearly all actives have a fitted effect of over 65% in size
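PINK1 protein, normally rapidly degraded, was detected by immunofluorescence after 24 hour compound treatment of a stable cell line. Titration data (5 concentrations) came from laser-scanning cytometry, with CCCP-treated wells as controls.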
ALOX12 inh: Primary qHTS assay for inhibitors of human arachidonate 12S-lipoxygenase (ALOX12): Round 2. Polyunsaturated fatty acid lipoxygenase ALOX12 (Homo sapiens), P18054. purified 12hLO, xylenol orange hydroperoxide absorbance. Potency, µM (series often up to 108 µM), usual class: inhibitors. 1.1% of 580,000 active. AID 1671190, 2021
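Purified human 12hLO (150 nM final) in 25 mM Hepes, 0.01% Triton X-100, pH 7.0 was preincubated 15 min at room temperature with compound. Then 40 uM arachidonic acid was added, 30 min. Hydroperoxide was read by Fe-XO absorbance ratio 573/405 nm.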
Mm-Cpn inhibitor: Inhibitors of TCP-1 ring complex (TRiC) of Methanococcus maripaludis (MmCpn): qHTS. purified Mm-Cpn ATPase, ADP Transcreener TR-FRET. Potency, µM (doses to about 76.9 µM), actives largely listed as inhibitors. 0.031% of 330,000 active; also: nearly all actives have a fitted effect of over 80% in size
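TR-FRET (320 nm excitation; 590 and 665 nm emission) reports ADP made from 10 uM ATP by 25 nM enzyme; compounds were preincubated 10 min, reaction run 30 min, both at 37°C.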
p53 reactivator: qHTS assay for re-activators of p53 using a Luc reporter; Potency, µM (series often up to 92.2 µM), actives largely listed as activators; AID 504706, 2011; H1299 p53-A138V BP100-luciferase reporter, luminescence, 24 h; 0.063% of 320,000 active; also: nearly all actives have a fitted effect of over 45% in size
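p53-null H1299 cells stably carrying temperature-sensitive p53-A138V and a BP100-luciferase reporter were pinned with compounds (4-point, 1:5 series) and held 24 hrs at 37 deg C. Luminescence was read 10 min after detection reagent.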
ASM inhibitor: Inhibitors of Secretory Acid Sphingomyelinase (S-ASM): qHTS; Potency, µM (series often up to 57.5 µM), most hits filed as inhibitors; AID 504937, 2011; 0.006% of 340,000 active; placental ASM, HMU-PC fluorogenic substrate, 60 min
Target sequence (P17405 47-631 limits assumed): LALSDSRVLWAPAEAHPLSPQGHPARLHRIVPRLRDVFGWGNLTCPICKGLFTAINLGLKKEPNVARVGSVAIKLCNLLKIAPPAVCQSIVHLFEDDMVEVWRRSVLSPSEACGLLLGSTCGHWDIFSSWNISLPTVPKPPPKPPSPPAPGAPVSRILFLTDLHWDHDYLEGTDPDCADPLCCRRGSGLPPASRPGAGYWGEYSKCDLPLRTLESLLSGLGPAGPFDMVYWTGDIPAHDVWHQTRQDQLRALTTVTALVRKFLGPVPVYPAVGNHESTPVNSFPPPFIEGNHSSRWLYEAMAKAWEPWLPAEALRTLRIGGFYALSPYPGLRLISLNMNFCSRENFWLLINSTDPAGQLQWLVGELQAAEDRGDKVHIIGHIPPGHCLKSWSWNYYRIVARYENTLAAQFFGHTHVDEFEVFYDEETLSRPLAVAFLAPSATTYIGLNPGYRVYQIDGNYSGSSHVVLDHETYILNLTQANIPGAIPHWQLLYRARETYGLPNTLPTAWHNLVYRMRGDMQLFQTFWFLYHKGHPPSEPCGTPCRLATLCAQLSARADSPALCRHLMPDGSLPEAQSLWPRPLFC
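Human placenta-derived ASM preincubated with compound 10 min at room temperature, then reacted with 9 uM (final) fluorogenic HMU-PC substrate for 60 min at 37 C. Stop solution raises pH to 10; fluorescence read at Ex 386/Em 447 nm.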
CCT chaperon mod: High-Throughput Screening for Modulators of Cytosolic Chaperonin Activity | purified chaperonin ATPase assay, HTRF ADP detection, 30 min | activity change, % (no concentration beside the values), hits read low | 0.3% of 360,000 active; in the data active = activity change below about -30%
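Enzyme 40 or 20 nM (batch-dependent) in Tris pH 7.4/KCl/MgCl2/DTT; cpd 76 uM single point; ATP 10 uM; 30 min 37 °C; Transcreener ADP HTRF detection, 30 min RT; ratio 665/615.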
Numbers stand for hits; [ ] = another dose, or the depositor's remark. Most compounds without a hit are left out; they make up all but 1.4% or so of the library. Unless noted, calls follow the shape of the dose curve; as a rule, active = well fitted curve in the direction sought with a large enough effect; inconclusive = small, poorly fitted or top-dose-only effect, or another doubt; inactive = no such curve, though single readings can be large; an effect the other way counts as inactive or inconclusive.

For CCOC(=O)N1CCN(c2nc(=S)n(-c3ccccc3)c(C)c2C(C)=O)CC1 the results were PINK1 expr mod inactive, ALOX12 inh 31.6µM, Mm-Cpn inhibitor inactive, p53 reactivator inactive, ASM inhibitor inactive and CCT chaperon mod inactive.
`CN(C)c1cccc(C(=O)OCCCC(=O)c2ccc(F)cc2)c1` gave PINK1 expr mod inactive, ALOX12 inh inconclusive, Mm-Cpn inhibitor inactive, p53 reactivator inactive, ASM inhibitor inactive and CCT chaperon mod -38.
Screening Cc1cccc(OCC2(CNCC3CCCC3)C[C@@H](O)[C@@H](O)C2)n1 (some centres not stated) returned ALOX12 inh inactive.
Screening N#Cc1c(NC(=O)C2CC(c3ccccc3Cl)=NO2)sc2c1CCC2 (configuration not stated) returned PINK1 expr mod inactive, ALOX12 inh inconclusive, Mm-Cpn inhibitor inactive, p53 reactivator inactive, ASM inhibitor inactive and CCT chaperon mod -92.
For CC(NC(=O)C12CC3CC(CC(C3)C1)C2)c1cc2ccccc2o1 (configuration not stated) the results were ALOX12 inh inactive.
`O=C(O)c1ccccc1-c1ccc(C=c2sc3nc4cc(Br)cnc4n3c2=O)o1` gave PINK1 expr mod inactive, ALOX12 inh 7.94µM and CCT chaperon mod inactive.
S=c1nc(-c2sccc2OCc2ccc(Cl)cc2Cl)[nH][nH]1 was read as PINK1 expr mod inactive, ALOX12 inh 28µM, Mm-Cpn inhibitor inactive, p53 reactivator inactive, ASM inhibitor inactive and CCT chaperon mod inactive.
Screening COc1ccc(Cl)cc1CO/N=C/c1cccc(OC)c1OC returned ALOX12 inh inactive.
CSc1nc(SCC(=O)NCc2ccco2)c2c3c(sc2n1)COC(C)(C)C3 was read as PINK1 expr mod 13µM, ALOX12 inh inconclusive, Mm-Cpn inhibitor inactive, p53 reactivator inactive, ASM inhibitor inactive and CCT chaperon mod inactive.
For COc1ccc(/C=C(\C#N)C(=O)Nc2ccccc2C(=O)O)cc1OC(=O)c1ccccc1Cl the results were ALOX12 inh 40µM.
`O=C(O)C/C(=C\c1ccc2c(c1)OCO2)c1nc2ccccc2s1` gave PINK1 expr mod inactive, ALOX12 inh inactive, Mm-Cpn inhibitor inactive, p53 reactivator inactive, ASM inhibitor inactive and CCT chaperon mod inactive.
For COc1ccc(NC(=O)CCS(=O)(=O)c2cc3c4c(c2)CCN4C(=O)CC3)cc1OC the results were PINK1 expr mod inactive and ALOX12 inh inconclusive.
CCOC(=O)c1ccccc1NC(=O)Nc1cccc(Cl)c1 was read as ALOX12 inh inactive.
COc1ccc(S[C@]2(C(=O)NCC(F)(F)F)CC(=O)N[C@@H]2c2ccc(OC)cc2)cc1 was read as ALOX12 inh 32µM.
COCCCn1c(=S)[nH]c(C)c(C)c1=O was read as PINK1 expr mod inactive, ALOX12 inh inconclusive, Mm-Cpn inhibitor inactive, p53 reactivator inactive, ASM inhibitor inactive and CCT chaperon mod inactive.
For CCc1nnc(NS(=O)(=O)c2ccc(NC(=S)NC(=O)c3ccc(OC)cc3)cc2)s1 the results were PINK1 expr mod inactive, ALOX12 inh 8.9µM, Mm-Cpn inhibitor inactive, p53 reactivator inactive, ASM inhibitor inactive and CCT chaperon mod inactive.
Cc1c(CC(=O)NCCc2cccc(F)c2)c(=O)oc2cc(O)ccc12 was read as ALOX12 inh inactive.
Screening Cc1cccc(Oc2c(C(F)(F)F)oc3cc(OC(=O)c4cncc(Br)c4)ccc3c2=O)c1 returned ALOX12 inh 8.9µM.
Screening Fc1ccc(N/N=C/c2ccc(Cl)c(Cl)c2)c(F)c1 returned ALOX12 inh 35µM.
